The source of these data is PubChem BioAssay AID1974 (The Scripps Research Institute Molecular Screening Center, 2009).

The whole screen tested about 300,000 compounds, of which about 3,200 (1.1%) were called active. For the sample, actives were picked, then their nearest neighbours and some compounds at random. A number with no mark means an inactive call.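 Rule for the calls: active = inhibition above the campaign mean inhibition plus 3 SD (cut at about 35% in these data); inactive = the rest.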

The target in this test is Glutathione S-transferase omega-1 (Homo sapiens) (UniProt P78417). Nature of the test: human GSTO1 enzyme inhibition – biochemical, fluorescence polarization, counter-screen for RBBP9 inhibitor project, primary screen (AID 1974).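 Note: 0% = GSTO1-1 with DMSO and 100% = wells lacking GSTO1-1 enzyme.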 The note with it: recombinant GSTO1, activity-based probe fluorescence polarization; at 5.96 µM; hits give high values. Background: In fluorescence polarisation assays a small probe gives low polarisation when free and higher when bound to something large.
Glutathione S-transferase omega-1 (Homo sapiens), sequence (P78417 whole entry, looked up): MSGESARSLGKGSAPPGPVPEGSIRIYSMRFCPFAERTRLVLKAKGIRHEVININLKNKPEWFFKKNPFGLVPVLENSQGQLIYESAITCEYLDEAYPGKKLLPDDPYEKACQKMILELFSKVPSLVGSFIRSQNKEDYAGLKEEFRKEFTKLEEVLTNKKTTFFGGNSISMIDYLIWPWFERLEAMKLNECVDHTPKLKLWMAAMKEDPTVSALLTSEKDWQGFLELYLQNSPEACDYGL
One may read the inhibition as the change of the read-out against control, counted positive when it falls. For the compound `O=C1NCCn2nc3ccccc3c21`, the inhibition was 3.49%. Turning to `O=C(Nc1ccc(S(=O)(=O)Nc2nccs2)cc1)c1cc(-c2ccncc2)nc2ccccc12`, the inhibition was 44.3% (active). Take `CC1=C/C(=N\OS(=O)(=O)c2ccccc2)C=CC1=O`: the inhibition is 49.7% (active). As for `CC(NC(=O)COC(=O)c1cc(=O)[nH]c2ccccc12)c1ccccc1` (centres undefined), the inhibition was -7.45%. In the case of `OCC[C@H]1C[C@H](O)[C@@H](O)[C@]2(CCCCO2)O1`, the inhibition is 3.4%. As for `CCOc1ccc(C(c2c(C)[nH][nH]c2=O)c2c(C)[nH][nH]c2=O)cc1OCC`, the inhibition was 23.6%.

Regarding `CC(OC(=O)CNC(=O)c1cccc(F)c1)C(=O)NC1CCCCC1C` (centres undefined), the inhibition is 3.44%.

As for `CCn1c(SC(C)C(=O)Nc2ccc(N3CCOCC3)cc2)nnc1-c1ccco1` (centres undefined), the inhibition was -7.32%. For the compound `Oc1ccc(N=Cc2sc3ccccc3c2Cl)cc1`, the inhibition was 87.7% (active).

For the compound `O=C(Nc1cccc(F)c1)c1cc(-c2ccco2)nc2ccccc12`, the inhibition is -14.9%. As to `O=C(NCCS(=O)(=O)N1CCN(c2ccccc2)CC1)c1ccco1`, the inhibition is 1.82%. As for `Cc1ccc(SCCSc2ncccn2)cc1`, the inhibition is -0.48%. Regarding `Oc1cc2c(cc1O)CN(C(=S)NCCc1ccc(Cl)cc1)CCC2`, the inhibition is -0.15%. Regarding `COC(=O)c1ccc(CSc2nnc(NC(C)C)s2)cc1`, the inhibition was -6.8%. As to `CC(Sc1nn(-c2ccc(Cl)cc2)c(=S)s1)C(=O)NCC1CCCO1` (centres undefined), the inhibition is -4.24%. Regarding `Cc1ccc(C(=O)OCC(=O)N2CC(C)CC(C)C2)cc1S(=O)(=O)N1CCCCC1` (centres undefined), the inhibition was 1.6%.

As for `Cc1ccccc1Cn1c(=O)[nH]c2ccccc21`, the inhibition is 8.19%. As for `COc1ccc2c(c1)[C@H]1[C@H](CO2)[C@H](c2ccccc2)[C@]2(C)C(=O)Nc3cc(F)c(F)cc3C(=O)N12`, the inhibition is -3.75%. Regarding `O=S(=O)(NCCS(=O)(=O)N1CCN(c2ccccc2)CC1)c1ccc(F)cc1`, the inhibition is -12.9%. As to `O=C(Cn1c(-c2ccccn2)nc2ccccc21)NCCN1CCOCC1`, the inhibition was 98.3% (active).

As for `Cn1ccsc1=NC(=O)c1cc(S(=O)(=O)N2CCOCC2)ccc1Cl`, the inhibition was -4.31%.

Take `O=C(NCc1ccccn1)c1ccc2nc(-c3ccco3)c(-c3ccco3)nc2c1`: the inhibition is 82.7% (active). On to `C[C@H]1CC[C@]2(O[C@@H](CCO)C[C@@H](O)[C@@H]2O)O1`, for which the inhibition was 1.91%. In the case of `O=C(Nc1cc2c3c(c1)CC(=O)N3CCC2)c1ccccc1F`, the inhibition was -2.65%.

`O=C(NNc1ccccn1)c1ccc(Cl)nc1`: the inhibition is 12.7%. Turning to `Cc1cc(C)cc(NC(=O)COc2coc(CN3CCN(c4ccccc4)CC3)cc2=O)c1`, the inhibition was -4.3%. On to `O=C(CCc1[nH]c2ccccc2c1Sc1ccccc1)N(CCO)CCO`, for which the inhibition was 3.25%.

Take `CCOC(=O)c1c(-c2ccccc2)oc2cc(Br)c(O)c(C=O)c12`: the inhibition is 0.6%. With `CC1=CC(C)(C)Nc2ccc(OC(=O)CN3C(=O)C4CCCCC4C3=O)cc21` (centres undefined), the inhibition was 48.4% (active). In the case of `CCC(C)c1ccccc1N1CC(C(=O)N2CCN(S(=O)(=O)c3ccc(F)cc3)CC2)CC1=O` (centres undefined), the inhibition is 2.71%. In the case of `CCN(C(=O)CSc1nnc(-c2ccc(OC(F)F)cc2)n1N)C1CCS(=O)(=O)C1` (centres undefined), the inhibition is -5.72%. For `O=c1[nH]c(=O)c2nc3ccccc3nc2[nH]1` the value was 5.15%; for `COc1ccc(CCNC(=O)COC(=O)C2CCCCC2)cc1`, 3.87%; for `O=C(c1cc(C(=O)N2CCN(c3ccc(F)cc3)CC2)cc([N+](=O)[O-])c1)N1CCN(c2ccc(F)cc2)CC1`, 2.3%. Consider `COc1ccc(-c2c(NC(=O)c3ccco3)oc3ccc(Cl)cc3c2=O)cc1`, for which the inhibition is -7.76%. For the compound `COc1ccc(OC)c(Nc2nc(-c3ccc(O)c(O)c3)cs2)c1`, the inhibition is 57.3% (active).

Consider `Cc1ccc(S(=O)(=O)CC(=O)Nc2sc(C)c(C)c2C(N)=O)cc1`, for which the inhibition was 0.44%. In the case of `CC1=CC(C)(C)Nc2ccc(OC(=O)C(Cc3ccccc3)N3C(=O)C4CCCCC4C3=O)cc21` (centres undefined), the inhibition was 18.1%. With `O=C(Cc1ccc(Br)cc1)NCCN1CCOCC1`, the inhibition was -0.16%.

Turning to `COc1cc(/C=C2/C(=O)NN(c3cccc(Cl)c3)C2=O)cc(Br)c1O`, the inhibition is -21.9%.

For `O=[N+]([O-])c1ccc(S(=O)(=O)Nc2cccc(-c3ccc(N4CCCC4)nn3)c2)cc1`, the inhibition is -8.25%. For the compound `O=C(c1cc(-c2ccc(Cl)s2)nc2ccccc12)N1CCOCC1`, the inhibition was -12.9%. Take `Cn1c(-c2ccc(C(F)(F)F)cc2)cc2onc(-c3ccccc3)c2c1=O`: the inhibition is 4.73%. Consider `C#CCOCCOCCOCCNc1nc(N2CCN(C(=O)CCCCCCCCCCNC(=O)[C@H](CCCCN)n3cc(C)nn3)CC2)nc(N2CCN(C(=O)CCCCCCCCCCNC(=O)[C@H](CO)n3cc(CCCSC)nn3)CC2)n1`, for which the inhibition was 4.17%. With `Cc1ccc(C(=O)N/N=C/c2sc(=O)n(Cc3cccc(C(=O)O)c3)c2Cl)cc1`, the inhibition was 40.4% (active). As to `CCOC(=O)c1ccccc1NC(=O)c1c(N)n(C)c(=O)[nH]c1=O`, the inhibition was -3.83%. Under `COc1cc(CC(=O)N/N=C/c2ccccc2)c([N+](=O)[O-])cc1OC` stands -0.51%.

On to `Cc1ccc(N(Cc2cc(=O)[nH]c3ccccc23)C(=O)CCl)cc1`, for which the inhibition is 80% (active). Regarding `Cc1ccc(SCC2=NNC(=O)C2)cc1`, the inhibition was 42.2% (active). For `COCC(C)OC(=O)c1c(N)n(CCCN2CCOCC2)c2nc3ccccc3nc12` (centres undefined) the value was 11.9%. For `CCOc1ccc(/C=C/C(=O)OCC(=O)c2ccccc2OC)cc1OC`, the inhibition is -2.58%.

`COCCN1C=C2C(=O)C(C)(OC(=O)C3CCCC3)C(=O)C=C2C=C1c1ccsc1` (centres undefined): the inhibition is 45.6% (active). As to `COc1ccc(CCNc2cc(N3CCN(C(=O)c4ccccc4OC)CC3)ccc2[N+](=O)[O-])cc1OC`, the inhibition was 0.42%. Consider `CC(C)(C)c1cc(C(=O)N/N=C/c2ccc([N+](=O)[O-])s2)n[nH]1`, for which the inhibition is 37% (active). For the compound `CCOc1ccc(CCNC(=O)COC(=O)c2ccc(F)c(S(=O)(=O)N3CCOCC3)c2)cc1OCC`, the inhibition is 11.6%. In the case of `Cc1ccc(S(=O)(=O)C(C#N)c2nc3ccccc3nc2N2CCCC2)cc1C` (centres undefined), the inhibition is 51.4% (active). Consider `O=c1[nH]c(SCc2ccccc2)nnc1-c1ccccc1`, for which the inhibition is -7.41%.

Take `COC(=O)c1ccc(CSc2nncn2C)cc1`: the inhibition was -6.04%. With `CCOC(=O)C(C)N(c1ccccc1Cl)S(C)(=O)=O` (centres undefined), the inhibition is 2.86%. In the case of `CC(C)c1ccc(S(=O)(=O)N2CCN(C(=O)CN3C(=O)NC(C)(c4ccccc4)C3=O)CC2)cc1` (centres undefined), the inhibition is 4.89%. Turning to `CC(C)(C)C(=O)COC(=O)c1cc(S(=O)(=O)N2CCCCC2)ccc1N1CCOCC1`, the inhibition was -0.05%. Under `CCOC(=O)COc1cc(O)c2c(=O)cc(-c3ccccc3)oc2c1` stands 4.45%; under `CC(C)(C)n1nc(Cc2cccc3ccccc23)c(C#N)c1N`, 26.1%; under `COc1ccc(S(=O)(=O)/N=C2\C=C(NS(=O)(=O)c3ccccc3)C(=O)c3ccccc32)cc1`, 58.3% (active). Take `OCC[C@H]1C[C@@H](O)[C@H](O)[C@]2(OCCCc3ccccc32)O1`: the inhibition is -3.33%. As to `COc1ccc(-n2ncc3c(SCC(=O)NNC(C)=O)ncnc32)cc1`, the inhibition was -13%. For `CCC1(c2ccccc2)NC(=O)N(CC(=O)Nc2ccccc2C(=O)NC2CCCC2)C1=O` (centres undefined) the value was 8.02%; for `CC1(C)C/C(=N/Nc2ccc([N+](=O)[O-])cc2[N+](=O)[O-])C(C)(C)O1`, -2.6%; for `O=C(CNC(=O)C1COc2ccccc2O1)N/N=C/c1cc(Br)c(O)c(Br)c1` (centres undefined), -6.29%.

Regarding `CC1CCC(CN2CCN=C2N(C)C)CC1` (centres undefined), the inhibition was 1.09%. `Cc1nc2ccccc2c(=O)n1-c1ccc(F)c(NC(=O)c2cccs2)c1`: the inhibition is -6.66%. Under `COC(=O)c1cccc(NC(=O)CN2CCC(NC(=O)c3cc(OC)c(OC)c(OC)c3)CC2)c1` stands 48.5% (active). Turning to `Cn1c(-c2ccc(F)cc2)cc2onc(-c3ccccc3Cl)c2c1=O`, the inhibition is 2.68%.

As to `CCc1nnc(NC(=O)CSc2nc3c(c(=O)n2-c2ccccc2OC)SCC3)s1`, the inhibition is 35.6% (active). With `CCOC(=O)[C@H]1[C@H]2COc3ccc(OC)cc3[C@@H]2N2C(=O)c3ccc(F)cc3NC(=O)[C@@]12C`, the inhibition is 8.55%. Consider `N#CC1=C(N)C(C#N)(C#N)[C@H](c2ccsc2)[C@H]2COCC=C12`, for which the inhibition is 10.3%. As for `CC(=O)c1c(C)[nH]c(C(=O)N2CCN(S(=O)(=O)c3ccc(F)c(F)c3)CC2)c1C`, the inhibition is 16.8%. With `CCC(C)N(C(=O)COC(=O)c1nc(Cl)ccc1Cl)C1CCS(=O)(=O)C1` (centres undefined), the inhibition was -3.44%. Under `COc1ccc(NC(=O)CN(C)C(=O)c2cc(-c3ccc(C)o3)nc3ccccc23)cc1` stands 5.17%. For `OCc1ccc(-c2ccccc2)c(-c2ccccc2)c1` the value was 0.95%; for `C#CCOCCOCCOCCNc1nc(N2CCN(C(=O)Cn3cc(CCCCN)nn3)CC2)nc(N2CCN(C(=O)[C@H](CCCCN)n3cc(CCC(=O)O)nn3)CC2)n1`, 6.12%; for `COC(=O)CCCC1=CC2=C(c3ccccc3)C(=O)C(C)(OC(=O)C3CCCC3)C(=O)C2=CN1c1ccc(OC)cc1` (centres undefined), 40% (active). For `Cc1csc(NC(=O)NC2(C(F)(F)F)Oc3ccccc3O2)n1`, the inhibition is 28.1%. As for `CC(OC(=O)CNC(=O)c1ccco1)C(=O)Nc1ccc(Cl)cn1` (centres undefined), the inhibition is 1.63%. As to `CCOC(=O)N1CCN(C(=O)COc2ccc3oc4c(c3c2)CCCC4)CC1`, the inhibition is -0.52%.

In the case of `CSc1nc2ccccc2c(=O)n1Cc1ccc(F)cc1`, the inhibition was -7.17%. `CC1C(=O)Nc2ccccc2N1C(=O)c1ccc(F)cc1F` (centres undefined): the inhibition is 52.8% (active). Under `O=C(Nc1ccc2nc3n(c(=O)c2c1)CCCC3)c1ccc(Cl)nc1` stands -3.93%; under `CCOc1ccc(S(=O)(=O)N2CCN(C(=S)NCC3CCCO3)CC2)cc1` (centres undefined), 2.59%.
